From PubChem BioAssay (Tox21)
Where “and” joins values, the source holds several entries; their conditions need not be identical. Equal entries are not always repeated. Results filed as inconclusive are left out. Entries that show only a call come without a potency. Calls of active or inactive are those of the source. Unless noted, calls come from the whole dose curve; as a rule, active = well fitted curve in the direction sought with a large enough effect in the repeat runs; inconclusive = weak or mixed curves; inactive = no such curve, though single readings can be large; an effect the other way counts as inactive or inconclusive.

Columns and labels:
[1] = qHTS assay for small molecule agonists of the p53 signaling pathway (AID 651631; calls by dose curve; note: nearly all actives have a fitted effect of over 15% in size; note: potency is the fitted concentration of half-maximal effect); conditions: HCT-116 p53RE-bla reporter, beta-lactamase FRET ratio, 16 h; series mostly up to 73.3 µM
Outline: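 Stably transfected HCT-116 cells (beta-lactamase behind p53 response elements) get compounds after a 5 h settling period; 16 h later at 37 °C, FRET substrate is loaded and fluorescence read after 2 h.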

[2] = qHTS assay for small molecules that induce genotoxicity in human embryonic kidney cells expressing luciferase-tagged ATAD5 (AID 651632); conditions: HEK293T ATAD5-luciferase induction, 16 h; series mostly up to 83.3 µM; note: nearly all actives have a fitted effect of over 15% in size; note: potency is the fitted concentration of half-maximal effect
Outline: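 Increased luciferase signal from ATAD5-tagged reporter cells indicates DNA-damage-driven ATAD5 induction. HEK293T cells are treated for 16 hr at 37C before detection with Amplite.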

[3] = qHTS assay for small molecules that induce genotoxicity in human embryonic kidney cells expressing luciferase-tagged ATAD5 - cell viability (AID 651634; calls by dose curve; note: nearly all actives have a fitted effect of over 25% in size; note: potency is the fitted concentration of half-maximal effect); conditions: HEK293T ATAD5-luc cells viability, CellTiter-Fluor, 15.5 h; series mostly up to 83.3 µM
Outline: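 Cytotoxicity counterscreen in HEK293T cells bearing an ATAD5-luciferase reporter: live-cell protease activity measured by CellTiter-Fluor fluorescence after 15.5 hr compound exposure.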

[4] = qHTS assay for small molecule disruptors of the mitochondrial membrane potential - cell viability (AID 720634; calls by dose curve; note: nearly all actives have a fitted effect of over 20% in size; note: potency is the fitted concentration of half-maximal effect); conditions: HepG2 viability, ATP luminescence (CellTiter-Glo), 1 h; series mostly up to 83.2 µM
Outline: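 After overnight attachment at 37 C, HepG2 cells received compound or DMSO vehicle for 1 hr. Viability is then taken from ATP-driven luminescence following a 30 min room-temperature CellTiter-Glo step.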

[5] = qHTS assay to test for compound auto fluorescence at 590 nm (red) in HepG2 cells (AID 720674); conditions: HepG2 autofluorescence, red 540/590 nm, 1 h; series mostly up to 91.3 µM
Outline: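 Rose Bengal sodium served as the red fluorophore standard. HepG2 monolayers (overnight attachment, MEM with 10% FBS) were exposed to test compounds for 1 hr at 37 C and read at Ex 540/Em 590 nm.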

[6] = qHTS assay to test for compound auto fluorescence at 535 nm (green) in HepG2 cells (AID 720675); conditions: green autofluorescence 485/535 nm, 1 h; series mostly up to 91.3 µM
[7] = qHTS assay to test for compound auto fluorescence at 460 nm (blue) in HEK293 cells (AID 720678); conditions: blue autofluorescence 405/460 nm; series mostly up to 91.3 µM; note: potency is the fitted concentration of half-maximal effect
Outline: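 Triamterene serves as the blue fluorophore standard. Compound signal at 405/460 nm is read in HEK293 wells (2,000 cells, 10% dialyzed FBS) after overnight treatment at 37C.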

[8] = qHTS assay to test for compound auto fluorescence at 590 nm (red) in HEK293 cells (AID 720679); conditions: red autofluorescence 540/590 nm; series mostly up to 91.3 µM
Outline: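 We plated HEK293 cells in 10% dialyzed FBS medium, let them adhere for 4-5 hr, then added 23 nL compound. Overnight at 37C and 5% CO2 preceded fluorescence measurement at 540/590nm.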

[9] = qHTS assay for small molecule disruptors of the mitochondrial membrane potential (AID 720635); conditions: HepG2 mitochondrial membrane potential, Mito-MPS dye ratio; series mostly up to 83.2 µM; note: potency is the fitted concentration of half-maximal effect
Outline: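 HepG2 cells (2,000/well) attached overnight at 37C, then took compound for 1 hr at 37C, 5% CO2. Mito-MPS dye was added for 30 min; fluorescence was read at 490/535 nm (monomers) and 540/590 nm (aggregates).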

[10] = qHTS assay for small molecule agonists of the p53 signaling pathway - cell viability (AID 651633; calls by dose curve; note: nearly all actives have a fitted effect of over 30% in size; note: potency is the fitted concentration of half-maximal effect); conditions: p53RE-bla HCT-116 viability, ATP luminescence, 16 h; series mostly up to 83.3 µM
Outline: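 p53RE-bla cells, seeded at 4,000 per well and rested 5 h at 37 C/5% CO2, received compounds in DMSO for 16 h at 37 C. CellTiter-Glo was then added, and luminescence was read after 30 min at room temperature to gauge cytotoxicity.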
Tags give direction and shape of the fitted curve or compound fluorescence and quenching.

Row | SMILES | Potency [1] | Potency [2] | Potency [3] | Potency [4] | outcome [5] | outcome [6] | Potency [7] | outcome [8] | Potency [9] | Potency [10]
1 | CCCCCCCCCBr | inactive | inactive | inactive | inactive | inactive | inactive | inactive | inactive | – | –
2 | O=C1NCN(c2ccccc2)C12CCN(CC1COc3ccccc3O1)CC2 (stereo not given) | inactive | inactive | inactive | – | inactive | inactive | inactive | inactive | inactive | –
3 | c1ccc(Nc2ccc3ccccc3c2)cc1 | – | inactive | inactive | 17.1 µM (active) | inactive | inactive | inactive | inactive | 8.58 µM (active) and 13.7 µM (active) | inactive
4 | [Cl][Sb]([Cl])[Cl] | 34.4 µM (active) | – | – | inactive | inactive | inactive | inactive | inactive | – | inactive
5 | N#CNC#N | inactive | – | inactive | inactive | inactive | inactive | inactive | inactive | – | inactive
6 | CCC(C)c1cc([N+](=O)[O-])cc([N+](=O)[O-])c1OC(=O)C=C(C)C (stereo not given) | 12.2 µM (active) | inactive | 30.6 µM (active) | – | inactive | inactive | inactive | inactive | – | –
7 | CC(=O)C(Cl)(Cl)Cl | – | inactive | 13.2 µM (active) | 0.209 µM (active) | inactive | inactive | inactive | – | 0.743 µM (active) | inactive
8 | CN(C)[C@@H]1C(=O)C(C(N)=O)=C(O)[C@@]2(O)C(=O)C3=C(O)c4c(O)ccc(Cl)c4[C@@](C)(O)[C@H]3C[C@@H]12 | inactive | inactive | inactive | – | inactive | inactive | inactive | inactive | inactive | –
9 | CC(C)Oc1cccc(NC(=O)c2ccccc2C(F)(F)F)c1 | – | inactive | inactive | 30.6 µM (active) | inactive | inactive | inactive | – | 17.2 µM (active) | inactive
10 | CCC[CH2][Sn]([CH2]CCC)([CH2]CCC)[O]C(=O)c1ccccc1 | – | inactive | 1.22 µM (active) | 2.17 µM (active) | inactive | inactive | inactive | inactive | 0.077 µM (active) | 0.611 µM (active)
11 | O=C(CCCN1CCC2(CC1)C(=O)NCN2c1ccccc1)c1ccc(F)cc1 | – | inactive | inactive | inactive | inactive | inactive | inactive | inactive | 3.35 µM (active) | inactive
12 | C=CC(=O)OCC(COC(=O)C=C)(COC(=O)C=C)COC(=O)C=C | – | 5.45 µM (active) | 12.2 µM (active) | inactive | inactive | inactive | inactive | inactive | – | 6.86 µM (active)
13 | CC(=O)/C=C/c1ccc2c(c1)OCO2 | 30.8 µM (active) | inactive | inactive | inactive | inactive | inactive | inactive | inactive | inactive | –
14 | CSCCCN=C=S | 54.5 µM (active) | – | 54.5 µM (active) | – | inactive | inactive | inactive | inactive | – | –
15 | CC(C)(C)c1ccc(CSc2cnn(C(C)(C)C)c(=O)c2Cl)cc1 | – | inactive | inactive | 24.3 µM (active) | inactive | inactive | inactive | – | 7.7 µM (active) | inactive
16 | c1ccc(OCC2CO2)cc1 (stereo not given) | inactive | – | – | – | inactive | inactive | inactive | – | – | –
17 | COc1cccc(C(=O)CCN[C@@H](C)[C@H](O)c2ccccc2)c1 | – | inactive | inactive | inactive | inactive | inactive | inactive | inactive | – | inactive
18 | NNC(=O)c1ccccc1 | inactive | inactive | inactive | – | inactive | inactive | inactive | inactive | – | –
19 | CCOc1cc(C(C)(C)C)ccc1C1COC(c2c(F)cccc2F)=N1 (stereo not given) | – | inactive | inactive | 29.5 µM (active) | inactive | inactive | inactive | – | 16.6 µM (active) | 41.6 µM (active)
20 | [CH3][Hg][Cl] | 30.5 µM (active) | 4.84 µM (active) | 27.2 µM (active) | – | inactive | inactive | inactive | – | 19.3 µM (active) | –

Row | SMILES | Potency [1] | Potency [2] | Potency [3] | Potency [4] | outcome [5] | outcome [6] | Potency [7] | outcome [8] | Potency [9] | Potency [10]
21 | COc1ccc(/C(=C/C(=O)N2CCOCC2)c2ccc(Cl)cc2)cc1OC | inactive | inactive | inactive | – | inactive | inactive | inactive | inactive | – | –
22 | C=CCC1=C(C)C(OC(=O)C2C(C=C(C)C)C2(C)C)CC1=O (stereo not given) | – | inactive | inactive | 11.5 µM (active) | inactive | inactive | inactive | inactive | 5.78 µM (active) | 64.8 µM (active)
23 | CCOC(=O)CC(=O)CCl | 68.6 µM (active) | – | – | inactive | inactive | inactive | inactive | inactive | – | –
24 | ClC1=C(Cl)C2(Cl)C3C(Cl)C=CC3C1(Cl)C2(Cl)Cl (stereo not given) | – | inactive | inactive | inactive | inactive | inactive | inactive | – | 27.4 µM (active) and 54.5 µM (active) | 68.9 µM (active) and 54.5 µM (active)
25 | c1ccc2cc3c(cc2c1)-c1cccc2cccc-3c12 | 1.7 µM (active) | inactive | inactive | inactive | inactive | inactive | 3.55 µM [fluorescent] (active) | inactive | – | –
26 | CCC(C)(C)C(=O)OC1=C(c2ccc(Cl)cc2Cl)C(=O)OC12CCCCC2 | 7.7 µM (active) | – | inactive | – | inactive | inactive | inactive | inactive | 9.69 µM (active) | 61.1 µM (active)
27 | CS(=O)(=O)c1ccc(C(=O)C2C(=O)CCCC2=O)c([N+](=O)[O-])c1 | – | inactive | inactive | inactive | inactive | inactive | inactive | – | 6.98 µM (active) | inactive
28 | ClC1=C(Cl)C2(Cl)C3C(Cl)C(Cl)CC3C1(Cl)C2(Cl)Cl (stereo not given) | – | inactive | inactive | inactive | inactive | inactive | inactive | inactive | 7.67 µM (active) and 13.7 µM (active) | 54.3 µM (active) and 61.1 µM (active)
29 | O=C(O)c1cc[c]([Hg][Cl])cc1 | 61.1 µM (active) | – | – | – | inactive | inactive | inactive | inactive | – | –
30 | BrC(Br)Br | inactive | – | inactive | inactive | inactive | inactive | inactive | inactive | – | inactive
31 | CCCN(CC)CC1COC2(CCC(C(C)(C)C)CC2)O1 (stereo not given) | inactive | inactive | inactive | inactive | inactive | inactive | inactive | – | – | –
32 | CC(C)CCCCCCCOP(=O)(Oc1ccccc1)Oc1ccccc1 | inactive | – | – | – | inactive | inactive | inactive | inactive | – | inactive
33 | COc1cc(C=O)cc2c1[C@H](COC(N)=O)[C@]1(OC(C)=O)ON2C[C@H]2[C@@H]1N2C(C)=O | 1.54 µM (active) | inactive | – | – | inactive | inactive | inactive | inactive | inactive | –
34 | Cc1cc(C(F)(C(F)(F)F)C(F)(F)F)ccc1NC(=O)c1cccc(I)c1C(=O)NC(C)(C)CS(C)(=O)=O | – | inactive | inactive | inactive | inactive | inactive | inactive | – | 17.3 µM (active) | inactive
35 | CC(C)OS(C)(=O)=O | inactive | inactive | inactive | inactive | inactive | inactive | inactive | inactive | – | –
36 | O=S(=O)(c1ccc(Cl)cc1)c1ccc(Cl)cc1 | – | inactive | inactive | – | inactive | inactive | inactive | inactive | 4.92 µM (active) | inactive
37 | Cc1cc(C)c(C2=C(OC(=O)CC(C)(C)C)C3(CCCC3)OC2=O)c(C)c1 | – | inactive | inactive | – | inactive | inactive | inactive | inactive | 12.8 µM (active) | inactive
38 | CC1(C)[C@H](C(=O)O[C@H](C#N)c2cccc(Oc3ccccc3)c2)[C@@H]1/C=C(\Cl)C(F)(F)F | – | inactive | inactive | – | inactive | inactive | inactive | inactive | 25.3 µM (active) | inactive
39 | CC1(C)CN=C(NN=C(/C=C/c2ccc(C(F)(F)F)cc2)/C=C/c2ccc(C(F)(F)F)cc2)NC1 | – | inactive | 48.6 µM (active) | – | inactive | inactive | inactive | inactive | 17.2 µM (active) | 27.3 µM (active)
40 | O=c1[nH]c2ccccc2n1C1CCN(CCCC(c2ccc(F)cc2)c2ccc(F)cc2)CC1 | – | inactive | 29.8 µM (active) and 54.5 µM (active) | – | inactive | inactive | inactive | inactive | – | 23.7 µM (active) and 61.1 µM (active)
